“And” between values parts separate entries of the source, which are not always exact repeats. Equal entries are not always repeated. The whole screen tested about 5,500 compounds, of which about 2,000 (36%) were called active. Not shown: some 18% with an inconclusive outcome. No stated cut-off is given here; in the data, active means normalized growth mostly below about 0.91 (no sharp cut-off); inconclusive means no clear call, values can overlap the other calls; inactive means mostly above about 0.92. The list shows a part of the results.
Assay: chemical genetic growth profiling, strain panel (AID 1159580);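 further: tested at 20 µM; growth read once vehicle control cultures reached saturation at 30 °C; 1 = growth at the plate median or of vehicle wells; lower values mean less growth of the strain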
Settings: S. cerevisiae deletion strains, growth OD

Measured: normalized growth

COC1CC(O[C@H]2CC[C@]3(C=O)C4CC[C@]5(C)C(C6=CC(=O)OC6)CC[C@]5(O)C4CC[C@]3(O)C2)OC(C)C1O (some centres not stated)
inactive: locus YAL013W, strain DEP1, active compounds read low 1.02 | locus YAL021C, strain ccr4, active compounds read low 0.938 | locus YAL026C, strain drs2, active compounds read low 1.02 | locus YAL030W, strain snc1, active compounds read low 0.978 | locus YBL061C, strain skt5, active compounds read low 0.99 | locus YBR009C, strain hhf1, active compounds read low 0.985 | locus YBR021W, strain FUR4, active compounds read low 1.01 | locus YBR023C, strain chs3, active compounds read low 0.967 | locus YBR171W, strain sec66, active compounds read low 1 | locus YBR229C, strain ROT2, active compounds read low 1.02 | locus YBR231C, strain swc5, active compounds read low 1 | locus YBR279W, strain paf1, active compounds read low 1 | locus YCL011C, strain gbp2, active compounds read low 0.961 | locus YCL016C, strain dcc1, active compounds read low 0.954 | locus YCL029C, strain bik1, active compounds read low 0.994 | locus YCL069W, strain vba3, active compounds read low 0.969 | locus YCR088W, strain abp1, active compounds read low 0.983 | locus YDL005C, strain med2, active compounds read low 0.969 | locus YDL035C, strain GPR1, active compounds read low 1.04 | locus YDL040C, strain nat1, active compounds read low 0.986 | locus YDL074C, strain BRE1, active compounds read low 1.09 | locus YDL101C, strain DUN1, active compounds read low 1.02 | locus YDL134C, strain PPH21, active compounds read low 1.02 | locus YDL185W, strain tfp1, active compounds read low 0.995 | locus YDL192W, strain arf1, active compounds read low 1.02 | locus YDR001C, strain nth1, active compounds read low 0.955 | locus YDR069C, strain doa4, active compounds read low 0.994 | locus YDR101C, strain arx1, active compounds read low 1.02 | locus YDR137W, strain rgp1, active compounds read low 0.975 | locus YDR159W, strain sac3, active compounds read low 1 | locus YDR162C, strain NBP2, active compounds read low 1.03 | locus YDR195W, strain ref2 0.914 | locus YDR297W, strain sur2, active compounds read low 0.999 | locus YDR318W, strain mcm21, active compounds read low 1.01 | locus YDR334W, strain swr1, active compounds read low 0.977 | locus YDR335W, strain msn5, active compounds read low 0.955 | locus YDR388W, active compounds read low 0.987 | locus YDR392W, strain spt3, active compounds read low 0.903 | locus YDR502C, strain sam2, active compounds read low 0.987 | locus YEL003W, strain gim4, active compounds read low 1.01 | locus YEL037C, strain rad23, active compounds read low 0.977 | locus YEL061C, strain CIN8 (second series), active compounds read low 0.981 | locus YER015W, strain faa2, active compounds read low 0.975 | locus YER016W, strain bim1, active compounds read low 0.983 | locus YER110C, active compounds read low 0.986 | locus YER111C, strain swi4, active compounds read low 0.994 | locus YER155C, strain BEM2 (second series), active compounds read low 1.01 | locus YER155C, strain BEM2, active compounds read low 1.01 | locus YER167W, strain BCK2, active compounds read low 1.03 | locus YFR010W, strain ubp6, active compounds read low 1 | locus YGL078C, strain dbp3, active compounds read low 0.992 | locus YGL086W, strain mad1, active compounds read low 0.998 | locus YGL167C, strain pmr1, active compounds read low 0.976 | locus YGL173C, strain kem1, active compounds read low 0.992 | locus YGL227W, strain vid30, active compounds read low 0.987 | locus YGL240W, strain doc1, active compounds read low 1 | locus YGL248W, strain PDE1, active compounds read low 1.01 | locus YGL253W, strain hxk2, active compounds read low 0.997 | locus YGR078C, strain PAC10, active compounds read low 1.02 | locus YGR135W, strain pre9, active compounds read low 0.981 | locus YGR229C, strain SMI1, active compounds read low 1.04 | locus YGR252W, strain gcn5, active compounds read low 0.949 | locus YHR013C, strain ard1, active compounds read low 0.934 | locus YHR027C, strain rpn1, active compounds read low 0.97 | locus YHR030C, strain SLT2, active compounds read low 1.02 and 0.984 | locus YHR079C, strain IRE1 (second series), active compounds read low 0.998 | locus YHR079C, strain IRE1, active compounds read low 1.01 | locus YHR094C, strain hxt1, active compounds read low 0.984 | locus YHR129C, strain ARP1, active compounds read low 1.02 | locus YHR142W, strain chs7, active compounds read low 0.918 | locus YHR200W, strain rpn10, active compounds read low 0.992 | locus YIL066C, strain RNR3, active compounds read low 1.05 | locus YIL073C, strain SPO22, active compounds read low 1.01 | locus YIL125W, strain kgd1, active compounds read low 1 | locus YIR030C, strain dcg1, active compounds read low 0.993 | locus YJL092W, strain hpr5, active compounds read low 0.985 | locus YJL095W, strain BCK1 (second series), active compounds read low 0.987 | locus YJL095W, strain BCK1, active compounds read low 1.04 and 0.985 | locus YJL115W, strain asf1, active compounds read low 0.964 | locus YJL129C, strain trk1, active compounds read low 0.958 | locus YJL134W, strain LCB3, active compounds read low 1.01 | locus YJL154C, strain vps35, active compounds read low 0.967 | locus YJL164C, strain tpk1, active compounds read low 0.99 | locus YJL166W, strain qcr8, active compounds read low 0.996 | locus YJL168C, strain set2, active compounds read low 0.994 | locus YJL187C, strain SWE1 (second series), active compounds read low 1.02 | locus YJR066W, strain TOR1, active compounds read low 0.904 | locus YKL009W, strain mrt4, active compounds read low 1.04 | locus YKL068W, active compounds read low 1 | locus YKL085W, strain MDH1 (second series), active compounds read low 1 | locus YKL085W, strain MDH1, active compounds read low 1 | locus YKL160W, strain elf1, active compounds read low 0.962 | locus YKL190W, strain CNB1, active compounds read low 1.02 | locus YKR001C, strain vps1, active compounds read low 0.992 | locus YKR026C, strain gcn3, active compounds read low 0.987 | locus YKR091W, strain srl3, active compounds read low 0.968 | locus YLL001W, strain dnm1, active compounds read low 0.963 | locus YLL026W, active compounds read low 0.982 | locus YLL041C, strain sdh2, active compounds read low 0.971 | locus YLR027C, strain aat2, active compounds read low 1.02 | locus YLR039C, strain RIC1, active compounds read low 1.08 | locus YLR058C, strain SHM2, active compounds read low 1.03 | locus YLR102C, strain apc9, active compounds read low 0.996 | locus YLR113W, strain HOG1, active compounds read low 1.02 | locus YLR221C, strain rsa3, active compounds read low 1.02 | locus YLR258W, strain gsy2, active compounds read low 0.962 | locus YLR262C, strain YPT6 (second series), active compounds read low 1.01 | locus YLR262C, strain YPT6, active compounds read low 1.11 | locus YLR268W, strain sec22, active compounds read low 1.02 | locus YLR320W, strain mms22, active compounds read low 1.03 | locus YLR330W, strain CHS5, active compounds read low 1.02 | locus YLR342W, strain FKS1 (second series), active compounds read low 1.06 | locus YLR342W, strain FKS1, active compounds read low 1 | locus YLR357W, strain rsc2, active compounds read low 0.95 | locus YLR370C, strain arc18, active compounds read low 0.98 | locus YLR371W, strain rom2, active compounds read low 1.01 | locus YLR384C, strain iki3, active compounds read low 0.969 | locus YLR418C, strain cdc73, active compounds read low 0.958 | locus YML016C, strain PPZ1, active compounds read low 1.02 | locus YML032C, strain rad52, active compounds read low 0.994 | locus YML120C, strain ndi1, active compounds read low 0.947 | locus YML124C, strain tub3, active compounds read low 0.997 | locus YMR058W, strain fet3, active compounds read low 0.992 | locus YMR078C, strain ctf18, active compounds read low 0.99 | locus YMR125W, strain sto1, active compounds read low 0.926 | locus YMR129W, active compounds read low 0.989 | locus YMR205C, strain PFK2, active compounds read low 0.984 | locus YMR223W, strain ubp8, active compounds read low 0.995 | locus YMR231W, strain pep5, active compounds read low 1 | locus YMR307W, strain GAS1, active compounds read low 1.16 | locus YNL067W, strain RPL9B, active compounds read low 1 | locus YNL071W, strain lat1, active compounds read low 0.967 | locus YNL183C, strain NPR1, active compounds read low 0.927 | locus YNL209W, strain ssb2, active compounds read low 0.984 | locus YNL233W, strain BNI4, active compounds read low 1.02 | locus YNL248C, strain rpa49, active compounds read low 0.904 | locus YNL250W, strain rad50, active compounds read low 0.972 | locus YNL271C, strain bni1, active compounds read low 1.01 | locus YNL298W, strain CLA4, active compounds read low 0.998 | locus YNL307C, strain MCK1, active compounds read low 0.998 | locus YNL322C, strain KRE1 (second series), active compounds read low 0.971 | locus YNL322C, strain KRE1, active compounds read low 1.02 | locus YNR049C, strain mso1, active compounds read low 0.951 | locus YNR052C, strain pop2, active compounds read low 0.988 | locus YOL012C, strain htz1 0.64 | locus YOL147C, strain pex11, active compounds read low 0.987 | locus YOR001W, strain rrp6, active compounds read low 0.989 | locus YOR061W, strain CKA2, active compounds read low 1.05 | locus YOR069W, strain VPS5, active compounds read low 1.02 | locus YOR070C, strain gyp1, active compounds read low 1 | locus YOR080W, strain dia2, active compounds read low 0.991 | locus YOR083W, strain WHI5, active compounds read low 0.973 | locus YOR106W, strain vam3, active compounds read low 0.922 | locus YOR136W, strain idh2, active compounds read low 0.958 | locus YOR144C, strain elg1, active compounds read low 0.989 | locus YOR184W, strain ser1, active compounds read low 1.04 | locus YOR231W, strain MKK1, active compounds read low 1.01 | locus YOR265W, strain rbl2, active compounds read low 0.997 | locus YOR270C, strain vph1, active compounds read low 1.08 | locus YOR290C, strain snf2, active compounds read low 0.888 | locus YOR316C, strain cot1, active compounds read low 0.984 | locus YPL051W, strain arl3, active compounds read low 0.992 | locus YPL055C, strain LGE1, active compounds read low 1.06 | locus YPL078C, strain atp4, active compounds read low 0.927 | locus YPL106C, strain sse1, active compounds read low 0.966 | locus YPL240C, strain hsp82, active compounds read low 0.988 | locus YPL256C, strain CLN2, active compounds read low 1.01 | locus YPR119W, strain clb2, active compounds read low 0.992 | locus YPR141C, strain kar3, active compounds read low 0.992 | locus YPR163C, strain tif3, active compounds read low 0.993 | locus YPR167C, strain met16, active compounds read low 0.987 | strain wtn01, active compounds read low 1.01
